Results: PubChem BioAssay (NCI)
This is part of a sample that, as a whole, favours compounds with a hit. Of some 83,000 tested, about 20% had one in any assay.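 Compound tested at a single concentration for 48 hours in 96-well plates; a percent growth value below 10 was scored as active.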 Activity calls are given as the source filed them.

test system: HCC-2998 colon; assay: NCI-60 one-dose screen, 48 h (100 = growth as untreated, 0 = no growth, -100 = all killed); conditions: 10 µM unless noted

| Structure (SMILES) | growth |
| --- | --- |
| Cc1c2cnccc2c(C)c2c1c1cc(C3OCCCO3)ccc1n2C | -15.1% (active) |
| CC(C)c1ccc(-n2c(=S)[nH]c3sc4c(c3c2=O)CCC(=O)C4)cc1 | 40.1% (inactive) |
| O=C(Nc1cccc(NC(=O)C2CCCCC2)c1)c1ccccn1 | 87.4% (inactive) |
| O=C1NC(=O)c2c1c1c3ccccc3[nH]c1c1oc3ccc(F)cc3c21 | 65.6% (inactive) |
| CCOC(=O)c1ccc2c(c1)c1c(C)c3ccncc3c(C)c1n2C | 4.25% (active) |
| COc1ccc(-c2oc(=O)ccc2-c2cc(OC)c(OC)c(OC)c2)cc1O | 211% (inactive) |
| COc1cc(Nc2c3ccc(Cl)cc3nc3ccc(OC)cc23)c2ncccc2c1 | 44.8% (inactive) |
| O=C(CCCCCCN1CC(=O)N2[C@@H](C3CCCCC3)c3[nH]c4ccccc4c3C[C@H]2C1=O)NO | 94% (inactive) |
| C=CCN=C(N)SCCCCCCSC(N)=NCC=C | 93.1% (inactive) |
| O=C(/C=C\c1ccco1)/C=C/c1ccco1 | 101% (inactive) |
| C#Cc1cccc(Nc2nc3ccc([N+](=O)[O-])cc3nc2Nc2cccc(C#C)c2)c1 | -80.8% (active) |
| COc1cc(/C=C2\CN(S(=O)(=O)c3ccc(C)cc3)C/C(=C\c3cc(CN4CCCCC4)c(O)c(OC)c3)C2=O)cc(CN2CCCCC2)c1O | -87.2% (active) |
| O=C1/C(=C/c2ccc(Br)cc2)COc2ccc(O)c(O)c21 | -66.3% (active) |
| O=C1CC2C=CCN2C=C1NC(=O)C1CCCCC1 (stereo unspecified) | 88.3% (inactive) |
| CCN(CC)CCOc1nc2c3ccc(Cl)cc3nn2c2ccccc12 | 15.4% (inactive) |
| COc1ccc2c(O)c(/C=C3\N=Nc4ccccc43)oc2c1C[C@H]1CCNC[C@H]1F | 49.7% (inactive) |
| CCCCCCC(=O)Nc1ncc(Cc2ccc(C)cc2)s1 | 70.3% (inactive) |
| COc1ccc(C2C3=C(COC3=O)N(CCO)c3cc4c(cc32)OCCO4)cc1OC (stereo unspecified) | 48.7% (inactive) |
| Nc1c(C(=O)Nc2ccccn2)sc2nc3c(cc12)C(O)CCC3 (stereo unspecified) | 70.7% (inactive) |
| Cc1nc2sc(C(=O)Nc3ccc(Cl)cc3)c(N)c2cc1C(O)c1ccccc1 (stereo unspecified) | 62.5% (inactive) |
| COc1ncc2cc1NS(=O)(=O)c1cccc(c1)C(=O)NCC1=CC=C(S1)c1ncnc3c1SC2=C3C | -43.1% (active) |
| CC(/C=C1\SC(=S)N(CC(=O)NC(Cc2c[nH]c3ccccc23)C(=O)O)C1=O)=C\c1ccccc1 (stereo unspecified) | 103% (inactive) |
| C=C(C)[C@@H]1CC[C@]2(CO)CC[C@]3(C)[C@H](CC[C@@H]4[C@@]5(C)CCC(NCCc6ccc(O)cc6)C(C)(C)[C@@H]5CC[C@]43C)[C@@H]12 (stereo partly specified) | -90.1% (active) |
| Cn1cc(-c2nn3cc(-c4ccccc4)nc3s2)c2ccccc21 | 86% (inactive) |
| C#CCOc1cccc(-c2ncc3cc(NC(=O)CCl)ccc3n2)c1 | -7.49% (active) |
| C#CC#CC#CC#CC#CC#CC#CC#CC[C@H]1OC[C@@H](COC(=O)O[C@@H](C(=O)O[C@H]2C[C@@]3(O)[C@@H](OC(=O)c4ccccc4)[C@@H]4[C@]5(OC(C)=O)CO[C@@H]5C[C@H](O)[C@@]4(C)C(=O)[C@H](OC(C)=O)C(=C2C)C3(C)C)[C@@H](NC(=O)c2ccccc2)c2ccccc2)O1 | 48.3% (inactive) |

test system: KM12 colon; assay: as above; conditions: 10 µM unless noted

| Structure (SMILES) | growth |
| --- | --- |
| COc1ccc(C(c2cc(OC)c(OC)c(OC)c2)N2CCN(Cc3ccccc3)CC2)cc1 (stereo unspecified) | 40.6% (inactive) |
| COc1ccc2nc(SCC(=O)Nc3ccccc3C)[nH]c2c1 | 101% (inactive) |
| N/C(=N\c1nc2ccccc2s1)NC(=NC1CCCCC1)NC1CCCCC1 | 27.5% (inactive) |
| CSCCC(NC(=O)c1ccccc1)C(=O)N/N=C1\S/C(=C/c2ccc(Cl)cc2)C(=O)N1C (stereo unspecified) | 88.9% (inactive) |
| S=c1[nH]c2cc(Cl)ccc2o1 | 100% (inactive) |
| COc1ccc(-c2cc(C(=O)N3N=C(c4ccc(N)cc4)CC3c3ccccc3)c3ccccc3n2)cc1 (stereo unspecified) | 25.1% (inactive) |
| Cn1c(=O)c2c(nc(NC3=NS(=O)(=O)c4ccccc43)n2Cc2ccccc2)n(C)c1=O | 99.9% (inactive) |
| O=C(Nc1cccnc1Nc1ccc(Cl)cc1)c1cn(Cc2ccc(F)cc2)nn1 | 102% (inactive) |
| Cc1c2cc[nH]c(=O)c2c(C)c2c1[nH]c1ccc(OC(=O)c3ccccc3)cc12 | 39% (inactive) |
| N=C(N)c1ccc(-c2ccc(-c3ccc(Cl)cc3Cl)s2)cc1F | -86.3% (active) |
| COc1ccc2cc(Cn3cc[n+](Cc4ccc5ccccc5c4)c3)ccc2c1 | -23.2% (active) |
| COC(=O)c1c2c(n3ccc(C)cc13)C(=O)c1ccccc1C2=O | 59.4% (inactive) |
| CNC(=O)c1cc(Oc2ccc3nc(NC(=O)Nc4ccc(Cl)c(Cl)c4)sc3c2)ccn1 | 56.8% (inactive) |
| Cc1c(Cl)cccc1C(=O)Nc1nc2c(s1)CN(C(=O)Nc1cccc(C(F)(F)F)c1)CC2 | 14.5% (inactive) |
| Cc1c2cnccc2c(C)c2c1c1cc(C3OCCCO3)ccc1n2C | 5.75% (active) |
| CC(C)c1ccc(-n2c(=S)[nH]c3sc4c(c3c2=O)CCC(=O)C4)cc1 | 18.6% (inactive) |
| O=C(Nc1cccc(NC(=O)C2CCCCC2)c1)c1ccccn1 | 98.6% (inactive) |
| O=C1NC(=O)c2c1c1c3ccccc3[nH]c1c1oc3ccc(F)cc3c21 | 45.9% (inactive) |
| CCOC(=O)c1ccc2c(c1)c1c(C)c3ccncc3c(C)c1n2C | 0.78% (active) |
| COc1ccc(-c2oc(=O)ccc2-c2cc(OC)c(OC)c(OC)c2)cc1O | 22.6% (inactive) |

| Structure (SMILES) | growth |
| --- | --- |
| COc1cc(Nc2c3ccc(Cl)cc3nc3ccc(OC)cc23)c2ncccc2c1 | 39.3% (inactive) |
| O=C(CCCCCCN1CC(=O)N2[C@@H](C3CCCCC3)c3[nH]c4ccccc4c3C[C@H]2C1=O)NO | 81.3% (inactive) |
| C=CCN=C(N)SCCCCCCSC(N)=NCC=C | 97.5% (inactive) |
| O=C(/C=C\c1ccco1)/C=C/c1ccco1 | 106% (inactive) |
| C#Cc1cccc(Nc2nc3ccc([N+](=O)[O-])cc3nc2Nc2cccc(C#C)c2)c1 | -77.9% (active) |
| COc1cc(/C=C2\CN(S(=O)(=O)c3ccc(C)cc3)C/C(=C\c3cc(CN4CCCCC4)c(O)c(OC)c3)C2=O)cc(CN2CCCCC2)c1O | -85.2% (active) |
| O=C1/C(=C/c2ccc(Br)cc2)COc2ccc(O)c(O)c21 | -68% (active) |
| O=C1CC2C=CCN2C=C1NC(=O)C1CCCCC1 (stereo unspecified) | 96.1% (inactive) |
| CCN(CC)CCOc1nc2c3ccc(Cl)cc3nn2c2ccccc12 | 43.1% (inactive) |
| COc1ccc2c(O)c(/C=C3\N=Nc4ccccc43)oc2c1C[C@H]1CCNC[C@H]1F | 2.5% (active) |
| CCCCCCC(=O)Nc1ncc(Cc2ccc(C)cc2)s1 | 30.7% (inactive) |
| COc1ccc(C2C3=C(COC3=O)N(CCO)c3cc4c(cc32)OCCO4)cc1OC (stereo unspecified) | 23.2% (inactive) |
| Nc1c(C(=O)Nc2ccccn2)sc2nc3c(cc12)C(O)CCC3 (stereo unspecified) | 18.3% (inactive) |
| Cc1nc2sc(C(=O)Nc3ccc(Cl)cc3)c(N)c2cc1C(O)c1ccccc1 (stereo unspecified) | 21.7% (inactive) |
| COc1ncc2cc1NS(=O)(=O)c1cccc(c1)C(=O)NCC1=CC=C(S1)c1ncnc3c1SC2=C3C | -62.1% (active) |
| CC(/C=C1\SC(=S)N(CC(=O)NC(Cc2c[nH]c3ccccc23)C(=O)O)C1=O)=C\c1ccccc1 (stereo unspecified) | 107% (inactive) |
| C=C(C)[C@@H]1CC[C@]2(CO)CC[C@]3(C)[C@H](CC[C@@H]4[C@@]5(C)CCC(NCCc6ccc(O)cc6)C(C)(C)[C@@H]5CC[C@]43C)[C@@H]12 (stereo partly specified) | -84% (active) |
| Cn1cc(-c2nn3cc(-c4ccccc4)nc3s2)c2ccccc21 | 41.6% (inactive) |
| C#CCOc1cccc(-c2ncc3cc(NC(=O)CCl)ccc3n2)c1 | 14.2% (inactive) |
| C#CC#CC#CC#CC#CC#CC#CC#CC[C@H]1OC[C@@H](COC(=O)O[C@@H](C(=O)O[C@H]2C[C@@]3(O)[C@@H](OC(=O)c4ccccc4)[C@@H]4[C@]5(OC(C)=O)CO[C@@H]5C[C@H](O)[C@@]4(C)C(=O)[C@H](OC(C)=O)C(=C2C)C3(C)C)[C@@H](NC(=O)c2ccccc2)c2ccccc2)O1 | 16.7% (inactive) |
